Screens as filed in PubChem.
This is one part of a sample in which hits are shown more often than they occur.
IL-1B inflam inh = qHTS for Inhibitors of Inflammasome Signaling: IL-1-beta AlphaLISA Primary Screen; THP-1 LPS/ATP IL-1B secretion, AlphaLISA, 16 h; hits give low values; activity change, % at 57.5 µM; 4.7% of 360,000 active; AID 743279, 2014; in the data active means activity change below about -50%; inconclusive means mostly about -30% to -49%
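Secreted IL-1B measured by AlphaLISA bead assay after 16 h compound exposure of THP-1 cells; compounds (final up to 57.5 uM) added 1 h before LPS (250 ng/mL) and ATP (1.25 mM) stimulation; lower signal means less secretion.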
DT40 TDP1 CPT = qHTS for Inhibitors of human tyrosyl-DNA phosphodiesterase 1 (TDP1): qHTS in cells in presence of CPT; chicken DT40 Tdp1-/-;hTDP1 cells + 20 nM CPT, ATP luminescence, 48 h; Potency, µM (top dose mostly 46.2 µM), usual class: inhibitors; 12% of 420,000 active; further: nearly all actives have a fitted effect of over 55% in size
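Chicken DT40 Tdp1-/- cells complemented with human TDP1, 400 cells/well, exposed to compounds plus 20 nM camptothecin for at least 48 h at 37 C; viability read as ATP content by CellTiter-Glo luminescence.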
ALOX12 inh = Primary qHTS assay for inhibitors of human arachidonate 12S-lipoxygenase (ALOX12): Round 2 | purified 12hLO, xylenol orange hydroperoxide absorbance | Potency, µM (highest dose often 108 µM), actives largely listed as inhibitors | 1.1% of 580,000 active | AID 1671190, 2021
Target sequence (P18054 whole entry, looked up): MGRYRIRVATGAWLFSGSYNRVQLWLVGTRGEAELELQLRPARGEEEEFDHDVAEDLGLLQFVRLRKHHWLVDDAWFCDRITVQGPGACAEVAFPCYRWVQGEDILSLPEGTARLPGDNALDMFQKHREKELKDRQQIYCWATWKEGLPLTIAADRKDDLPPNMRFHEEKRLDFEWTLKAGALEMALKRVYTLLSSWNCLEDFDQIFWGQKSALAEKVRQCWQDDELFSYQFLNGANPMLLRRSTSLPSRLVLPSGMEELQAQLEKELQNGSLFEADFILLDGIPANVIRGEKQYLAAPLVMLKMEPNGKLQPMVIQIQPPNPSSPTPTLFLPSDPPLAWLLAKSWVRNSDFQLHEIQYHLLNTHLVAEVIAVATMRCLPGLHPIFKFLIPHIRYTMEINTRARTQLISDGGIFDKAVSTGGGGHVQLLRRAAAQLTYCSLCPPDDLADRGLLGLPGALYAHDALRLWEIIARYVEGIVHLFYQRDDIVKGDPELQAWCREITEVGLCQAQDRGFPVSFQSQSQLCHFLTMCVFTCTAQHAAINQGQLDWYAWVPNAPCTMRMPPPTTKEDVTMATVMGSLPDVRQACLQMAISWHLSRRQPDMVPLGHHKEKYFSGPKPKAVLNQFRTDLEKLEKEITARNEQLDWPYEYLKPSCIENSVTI
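Purified human 12hLO at 150 nM in 25 mM Hepes, 0.01% Triton X-100, pH 7.0, preincubated 15 min at room temperature with compound. Reaction started with 40 uM arachidonic acid, 30 min at room temperature. Hydroperoxide measured by Fe-xylenol orange, 573/405 nm absorbance ratio.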
DT40 TDP1 no CPT = qHTS for Inhibitors of human tyrosyl-DNA phosphodiesterase 1 (TDP1): qHTS in cells in absence of CPT. 15% of 420,000 active. Potency, µM (series often up to 46.2 µM), usual class: inhibitors. DT40 Tdp1-/- hTDP1 cells, no CPT, ATP luminescence, 48 h; further: nearly all actives have a fitted effect of over 55% in size
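Cells were dispensed at 400 per well, compounds added by pin tool, plates incubated ≥48 hr at 37 °C, then CellTiter-Glo added for 30 min at room temperature before luminescence reading. Line: DT40 Tdp1-/- complemented with hTDP1; camptothecin omitted.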
HT1080NT lethal = qHTS for induction of synthetic lethality in tumor cells producing 2HG: qHTS for the HT-1080-NT fibrosarcoma cell line; AID 686970, 2013; Potency, µM (series often up to 46.1 µM), hits mostly cytotoxic; HT-1080-NT fibrosarcoma viability, CellTiter-Glo ATP luminescence, 48 h; 1.6% of 360,000 active;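 further: NT is the 2HG producing partner of a matched IDH1 knockdown line; nearly all actives have a fitted effect of over 55% in size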
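Toxicity toward the 2HG-producing NT line was scored as %Activity, normalised to DMSO and no-cell wells, from CellTiter-Glo luminescence after 48 hours' treatment.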
HT1080 IDH1KD tx = qHTS for induction of synthetic lethality in tumor cells producing 2HG: qHTS for the HT-1080-IDH1KD cell line | HT-1080 IDH1 knockdown viability, ATP luminescence, 48 h | Potency, µM (top dose mostly 46.1 µM), actives largely listed as cytotoxic | 2% of 360,000 active | AID 686971, 2013
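HT-1080-IDH1KD cells (IDH1 knocked down), 750/well in RPMI with 5% FBS, treated with compound 48 h at 37 degrees C. Viability by CellTiter-Glo luminescence, normalised to DMSO and no-cell wells; concentration-response curves classed.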
A number is an active result; i = inactive; ? = inconclusive; nt = not tested or not shown; [ ] = dose if it differs, or a comment. Unless noted, the call rests on the fitted dose curve; in most records, active means well fitted curve in the direction sought with a large enough effect; inconclusive means small, poorly fitted or top-dose-only effect, or another doubt; inactive means no such curve, though single readings can be large; an effect the other way counts as inactive or inconclusive.

SMILES | IL-1B inflam inh | DT40 TDP1 CPT | ALOX12 inh | DT40 TDP1 no CPT | HT1080NT lethal | HT1080 IDH1KD tx
Cc1cc(S(=O)(=O)N2CCCC(N(C)CCc3ccccn3)C2)c(C)cc1Cl (stereo not drawn) | ? | 20.6µM | ? | 20.6µM | i | i
O=C(C1CCCC1)N1CCC(n2cnnc2C2CC2)CC1 | nt | nt | i | nt | nt | nt
CN(C)S(=O)(=O)c1cccc(C(=O)N=C2N=C3C=CC(Cl)=CN3Cc3ccccc32)c1 | i | ? | i | 16.4µM | i | i
CC(=O)N1CCN(Cc2nc(-c3cccs3)oc2C)CC1 | nt | nt | i | nt | nt | nt
COCCc1noc([C@@H]2CN(Cc3ccc(C)o3)C[C@H]2CO)n1 | nt | nt | i | nt | nt | nt
O=C(CCl)Nc1ccc(S(=O)(=O)NC2=NCCCCC2)cc1 | -96 | 18µM | i | 13µM | ? | 18µM
COc1ccc(C)cc1NC(=O)CN1CCN(c2ccccc2F)CC1 | i | ? | i | 13µM | i | i[9.24 µM]
CCc1cc(-c2nnn(-c3cc(C(C)C)ccc3C)c2CC)ccc1-c1cn(CCc2c[nH]c3ccccc23)nn1 | i | 23µM | i | ? | i | ?
COc1ccc(/C=N/NC(=O)c2ccc3nc[nH]c3c2)c(OC)c1 | i | 4.6µM | i | ? | i | i
O=C(Nc1nnc(-c2cccs2)o1)c1cc(-c2ccccc2)nc2ccccc12 | i | 13µM | i | 15µM | ? | ?
CCc1ccccc1NC(=O)NC(CC)Cn1nnc2ccccc2c1=O (stereo not drawn) | nt | i | i | i | nt | nt
Cc1cc2oc(C(=O)N(Cc3ccco3)Cc3ccccc3Cl)c(C)c2cc1C | nt | ? | i | 14.6µM | nt | nt
COc1ccc2c(CNCCc3cccs3)c(C(=O)O)n(Cc3cccc(F)c3)c2c1 | nt | ? | i | ? | nt | nt
C[C@@H]1CCCCO[C@@H](CN(C)CC2CCCCC2)[C@@H](C)CN([C@H](C)CO)C(=O)c2cc(NS(=O)(=O)c3ccc(Cl)cc3)ccc2O1 | ? | 16.4µM | ? | 13µM | 16.4µM | ?
Cc1cccc(NC(=S)N/N=C/c2c[nH]c3ccccc23)c1 | i | 2.6µM | ? | 2.6µM | 23µM | 16µM
O=C(CCC1N=C2c3ccccc3N=C(SCc3cccc(Cl)c3)N2C1=O)NCCc1ccccc1 (stereo not drawn) | nt | ? | i | ? | nt | nt
CN(C)CCCNCC(=O)c1c(-c2ccccc2)n(C)c2ccccc12 | i | 29µM | ? | 18µM | ? | ?
Cc1c(-c2nc(-c3cccnc3)no2)cccc1[N+](=O)[O-] | i | 18µM | i | 18µM | i | i
Cc1ccc(/C=C2\C(=O)Nc3ccccc32)o1 | i | 1.46µM | ? | 3.66µM | i | i
Cc1cc(/C=C(\C#N)C(=O)Nc2ccccc2)c(C)n1-c1ccc(F)cc1 | nt | i | i | i | nt | nt
COc1ccccc1N1CCN(C(=O)c2onc(C)c2Cl)CC1 | i | ? | i | ? | ? | ?
O=C(NC[C@H]1O[C@@H](CC(=O)N2CCN(c3ccc(F)cc3)CC2)[C@H](O)[C@@H]1O)c1ccc(F)c(Cl)c1 | nt | nt | i | nt | nt | nt
Cc1sc2c(c1C)c(=O)n(-c1ccc(Cl)cc1)c(=O)n2CC(=O)c1ccccc1 | nt | i | i | i | nt | nt
O=C(NNS(=O)(=O)c1ccc([N+](=O)[O-])cc1)c1cnn(-c2ccccc2)c1-n1cccc1 | i | 0.46µM | ? | 0.46µM | i | i
CC1CC(C)(C)NC(=S)N1CCCC(=O)Nc1ccc(Br)cc1 (stereo not drawn) | -78.1 | ? | ? | ? | i | ?
SMILES | IL-1B inflam inh | DT40 TDP1 CPT | ALOX12 inh | DT40 TDP1 no CPT | HT1080NT lethal | HT1080 IDH1KD tx
O=C(Oc1c(CN2CCOCC2)cc(Cl)c2cccnc12)c1ccccc1Br | i | 4.61µM | i | 4.61µM | ? | ?
COc1ccc(COc2cc(-c3cccc(OC)c3)nc3ccc(N)cc23)cc1 | i | 1.46µM | i | 1.46µM | 0.82µM | 2.06µM
O=C(Nc1nc(-c2ccccn2)cs1)c1ccc(Br)s1 | i | 1.03µM | i | 0.651µM | 2µM | 1.41µM
C[C@@H]1CC=C[C@H]2[C@H]1C(=O)N(Cc1ccccc1)[C@H]2c1ccc(-c2ccoc2)cc1F | i | ? | ? | ? | ? | i
O=C(NCc1ccccc1)C(c1ccncc1)n1c(=O)c(-c2ccco2)nc2ccccc21 (stereo not drawn) | i | i | i | i | i | i
CCCCNC(=S)NCc1ccc2[nH]c(C)cc2c1 | i | ? | ? | ? | i | i
CN(CC(=O)O)c1ncc(CN2CCCC(c3cccc(C(=O)O)c3)C2)cn1 (stereo not drawn) | nt | nt | i | nt | nt | nt
Cc1cc(=O)oc2cc(OCC(=O)N(Cc3ccccc3)C(C)(C)C)ccc12 | nt | nt | i | nt | nt | nt
Cc1cc(C)c(OCC(=O)Nc2nc(-c3ccccn3)cs2)c(C)c1 | i | 3.66µM | i | 4.11µM | i | ?
O=C(COC(=O)c1cccc([N+](=O)[O-])c1)NC1CCCC1 | i | i | i | i | i | i
CCN(CC)c1ccc(/C=N/NC(=O)c2ccoc2C)c(O)c1 | i | 13µM | i | 3.3µM | ? | 5.2µM
c1ccc(COc2ncnc3c2ncn3CCCN2CCN(c3ccccn3)CC2)cc1 | i | ? | i | 16µM | i | i
CCCCCOc1ccc(C(=O)NCC(=O)NCC(=O)OCC)cc1 | i | 18µM | i | 21µM | ? | ?
Cc1[nH]c2ccccc2c1/C=N/NC(=S)NCc1ccccc1 | i | ? | 35µM | ? | i | i
COc1ccccc1OCC(=O)Nc1ccc2c(c1)N(C(=O)c1cccnc1)CCC2 | nt | nt | i | nt | nt | nt
O=C1NCCCc2c1oc1cc(Br)c(O)c(Br)c21 | ? | 16µM | ? | ? | i | i
CCOc1ccc2c(c1)c(=O)c(C(=O)c1ccccc1)cn2Cc1ccccc1F | nt | ? | i | 20.6µM | nt | nt
COCc1ncc(C)n1CCNC(=O)c1ccc(OC)nc1OC | nt | nt | i | nt | nt | nt
COC(=O)c1ccccc1NC1=C/C(=N\S(=O)(=O)c2cccs2)c2ccccc2C1=O | -92 | 3.3µM | i | 5.8µM | 21µM | 6.3µM
C=CC[n+]1c(-c2ccc(Cl)cc2Cl)csc1Nc1ccc(NC(C)=O)cc1 | -80.2 | ? | ? | 20.6µM | ? | 18.4µM
COc1ccc(NC(=O)C(c2ccccc2F)n2c(=O)c(-c3ccco3)nc3ccccc32)cc1 (stereo not drawn) | i | ? | ? | ? | i | i
S=C(N=Nc1ccccc1)NNc1ccccc1 | i | 3.66µM | i | ? | i | i
Cc1noc(NS(=O)(=O)c2ccc(NC(=O)CSc3nnc4c(n3)[nH]c3ccccc34)cc2)c1C | i | i | i | i | i | i
Cc1sc2ncnc(N3CCC(C(=O)N(C)CC(=O)Nc4ccccc4Br)CC3)c2c1C | ? | ? | i | ? | i | i
COc1cccc(NC(=O)c2cnc3c(c2)N(C(=O)Cc2cn(C)c4ccccc24)CCC3)c1 | nt | nt | i | nt | nt | nt
